Among the test systems are NCI-H23 lung; NCI-H322M lung; NCI-H460 lung; HOP-92 NSCLC; NCI-H522 lung; A549/ATCC NSCLC; 786-0 renal; COLO 205 colon; DU-145 prostate; K-562 leukemia; MALME-3M melanoma; MDA-MB-231 breast; RXF 393 renal; SF-268 CNS; SF-295 CNS; SF-539 CNS; UACC-257 melanoma; M14 melanoma; HCT-15 colon.
Assay in all cases: NCI-60 one-dose screen, 48 h (100 = growth as untreated, 0 = no growth, -100 = all killed)
What all share (details): 10 µM unless noted

The structures appear in SMILES notation. Compounds without any hit were thinned out: in the full panel of roughly 83,000, 20% have a hit.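 Assay: single dose, 48 h. Readout: percent growth (0 = no net growth; negative = cell death). Active: <10.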 A number with no mark means an inactive call. Active and inactive are the calls of the source.

Data on 11 compounds can be found in PubChem BioAssay (NCI).

In the case of `O=C(Nc1ccc(F)cc1F)c1cc(I)ccc1O`, the growth with NCI-H23 lung is 8.86% (active); in the experiment on NCI-H322M lung, 8.13% (active); with NCI-H460 lung, 6.03% (active); in the experiment with HOP-92 NSCLC, -20% (active); in the experiment on NCI-H522 lung it was -12.4% (active); in the experiment with A549/ATCC NSCLC it was 6.86% (active). Besides, the growth in the experiment with 786-0 renal is 12.3%; with COLO 205 colon it was 77.8%; in the experiment on DU-145 prostate, 19.1%; in the experiment on K-562 leukemia it was 9.06% (active); in the experiment on MALME-3M melanoma it was -17.6% (active); in the experiment on MDA-MB-231 breast, 35.2%. Also, the growth in the experiment on RXF 393 renal was -1.12% (active); in the experiment with SF-268 CNS, 16.1%; in the experiment on SF-295 CNS it was 1.39% (active); in the experiment on SF-539 CNS it was 13.3%; in the experiment with UACC-257 melanoma, -9.13% (active); in the experiment on M14 melanoma, 16.7%. For the same compound, the growth with HCT-15 colon is 15.9%.

Take `COc1ccc(-c2nnc(COc3ccc(C(=O)/C=C/c4ccco4)cc3)o2)cc1`: the growth in the experiment with NCI-H23 lung was 92.1%; with NCI-H322M lung it was 86.6%; in the experiment on NCI-H460 lung, 78.5%; with HOP-92 NSCLC, 88.4%; in the experiment with NCI-H522 lung, 91.8%; with A549/ATCC NSCLC, 87%. The growth in the experiment on 786-0 renal was 50.9%; in the experiment on COLO 205 colon, 44.7%; in the experiment on DU-145 prostate, 61.6%; in the experiment with K-562 leukemia, 15.3%; in the experiment on MALME-3M melanoma, 125%; with MDA-MB-231 breast, 90%. Moreover, the growth with RXF 393 renal is 65%; in the experiment on SF-268 CNS it was 58.1%; in the experiment on SF-295 CNS, -2.9% (active); in the experiment on SF-539 CNS it was 55.9%; with UACC-257 melanoma, 105%; in the experiment with M14 melanoma it was 98.8%. Further, the growth in the experiment on HCT-15 colon is 68.3%.

On to `Cc1ccccc1CNC(=O)C1CN(c2ccc(Cl)cc2)N(c2ccc(Cl)cc2)C1=O` (centres undefined), for which the growth in the experiment with NCI-H23 lung was 90.6%; in the experiment on NCI-H322M lung it was 89.1%; with NCI-H460 lung, 91.4%; in the experiment with HOP-92 NSCLC, 96.9%; in the experiment on NCI-H522 lung, 68.5%; with A549/ATCC NSCLC, 64.4%. Moreover, the growth with 786-0 renal is 96.7%; in the experiment on DU-145 prostate it was 99.7%; in the experiment on K-562 leukemia, 51.6%; in the experiment on MALME-3M melanoma, 91.1%; in the experiment with MDA-MB-231 breast, 84.6%; in the experiment on RXF 393 renal it was 91.6%. For the same compound, the growth in the experiment with SF-268 CNS was 83.7%; with SF-295 CNS, 90.1%; in the experiment on SF-539 CNS, 98.7%; with UACC-257 melanoma it was 78.6%; with M14 melanoma, 90.1%; in the experiment with HCT-15 colon, 78.8%.

For the compound `O=C1Nc2ccccc2/C1=C/c1ccc[nH]1`, the growth was 84.9% in the experiment on NCI-H23 lung; 88% in the experiment on NCI-H322M lung; 85.9% in the experiment on NCI-H460 lung; 104% in the experiment with HOP-92 NSCLC; 90.9% in the experiment with NCI-H522 lung; 92.9% in the experiment with A549/ATCC NSCLC. Moreover, the growth in the experiment with 786-0 renal was 96.3%; with COLO 205 colon, 106%; in the experiment on DU-145 prostate, 101%; in the experiment on K-562 leukemia, 107%; in the experiment on MALME-3M melanoma, 94.5%; with MDA-MB-231 breast it was 40.3%. The growth in the experiment with RXF 393 renal is 80.5%; in the experiment on SF-268 CNS it was 92.1%; with SF-295 CNS, 102%; in the experiment with SF-539 CNS it was 86.6%; in the experiment on UACC-257 melanoma it was 96.6%; in the experiment on M14 melanoma, 89.8%. Also, the growth in the experiment with HCT-15 colon is 42.1%.

For `CCN1C(=O)N(CC)C2C1NN=c1s/c(=C3\C(=O)N(CC(C)(C)C)c4ccccc43)c(=O)n12` (centres undefined), the growth with NCI-H23 lung is 45%; in the experiment on NCI-H322M lung it was 60.5%; in the experiment with NCI-H460 lung, 4.52% (active); with HOP-92 NSCLC it was 78.6%; in the experiment on NCI-H522 lung, -4.26% (active); with A549/ATCC NSCLC it was 30.1%. Moreover, the growth in the experiment on 786-0 renal is 39.9%; in the experiment with COLO 205 colon it was -38.1% (active); with DU-145 prostate, 6.12% (active); in the experiment on K-562 leukemia, 4.89% (active); in the experiment on MALME-3M melanoma, 71.3%; in the experiment on MDA-MB-231 breast, 26%. Besides, the growth in the experiment with RXF 393 renal is 12.3%; with SF-268 CNS it was 40%; in the experiment on SF-295 CNS it was 15.9%; in the experiment with SF-539 CNS it was -17.9% (active); in the experiment on UACC-257 melanoma, 71.4%; in the experiment on M14 melanoma, 18.3%. Besides, the growth with HCT-15 colon was 14.2%.

As for `Cc1ccc(OCCCCCCNCCO)c(C)c1`, the growth is 19.8% in the experiment with NCI-H23 lung; 11.1% in the experiment with NCI-H322M lung; -20.9% (active) in the experiment with NCI-H460 lung; 12.8% in the experiment on HOP-92 NSCLC; -8.65% (active) with NCI-H522 lung; 5.92% (active) with A549/ATCC NSCLC. Further, the growth with 786-0 renal is 11.3%; with COLO 205 colon it was 1.75% (active); with DU-145 prostate, 21.5%; with K-562 leukemia, 6.98% (active); with MALME-3M melanoma it was -0.226% (active); in the experiment on MDA-MB-231 breast it was 18%. For the same compound, the growth with RXF 393 renal was -2.46% (active); in the experiment on SF-268 CNS, 4.83% (active); in the experiment with SF-539 CNS, -14.7% (active); with UACC-257 melanoma, -8.91% (active); with M14 melanoma, -0.43% (active); in the experiment with HCT-15 colon it was 22.8%.

Consider `Nc1ccn(C2O[C@H](CO)[C@@H](O)[C@H]2O)c(=O)n1` (some centres undefined), for which the growth with NCI-H23 lung is 71.8%; with NCI-H322M lung it was 114%; in the experiment on NCI-H460 lung, 59.8%; in the experiment on HOP-92 NSCLC, 73.2%; in the experiment on NCI-H522 lung, 71.2%; in the experiment with A549/ATCC NSCLC, 46.6%. Further, the growth with 786-0 renal is 95.2%; in the experiment on COLO 205 colon it was 110%; with DU-145 prostate, 94.4%; in the experiment on K-562 leukemia, 74.3%; in the experiment on MALME-3M melanoma, 109%; in the experiment with MDA-MB-231 breast, 82.8%. Further, the growth in the experiment with RXF 393 renal is 50.1%; in the experiment with SF-268 CNS, 86.2%; in the experiment on SF-295 CNS, 58.5%; in the experiment with SF-539 CNS, 73.1%; with UACC-257 melanoma it was 90.1%; in the experiment on M14 melanoma, 107%.

With `Cc1ccc(N=NC2C(=O)N(c3ccc(Cl)cc3)N(c3ccc(Cl)cc3)C2=O)cc1`, the growth with NCI-H23 lung was 95.6%; with NCI-H322M lung, 97.4%; in the experiment with NCI-H460 lung, 99.8%; in the experiment on HOP-92 NSCLC, 101%; with NCI-H522 lung, 85.1%; with A549/ATCC NSCLC, 99%. Further, the growth in the experiment on 786-0 renal was 108%; in the experiment on DU-145 prostate it was 107%; with K-562 leukemia, 94.1%; with MALME-3M melanoma, 98%; in the experiment on MDA-MB-231 breast, 91.7%; in the experiment with RXF 393 renal, 113%. Further, the growth with SF-268 CNS is 100%; in the experiment on SF-295 CNS, 93.9%; in the experiment with SF-539 CNS, 100%; in the experiment on UACC-257 melanoma, 86.8%; with M14 melanoma it was 102%; in the experiment with HCT-15 colon, 98.3%.

As for `COc1ccc(-c2nc(-c3ccccc3)c(-c3ccccc3)[nH]2)cc1OC1CCCCC1`, the growth with NCI-H23 lung is 89%; in the experiment on NCI-H322M lung, 84.9%; with NCI-H460 lung it was 88.3%; in the experiment on HOP-92 NSCLC, 69.6%; with NCI-H522 lung, 88.3%; with A549/ATCC NSCLC it was 85.5%. For the same compound, the growth in the experiment on 786-0 renal was 102%; in the experiment with COLO 205 colon, 98.1%; with DU-145 prostate, 99.7%; in the experiment with K-562 leukemia, 81.4%; in the experiment with MALME-3M melanoma it was 73%; in the experiment with MDA-MB-231 breast, 67%. In addition, the growth with RXF 393 renal is 105%; with SF-268 CNS, 84.4%; in the experiment with SF-295 CNS it was 80.9%; in the experiment on SF-539 CNS, 102%; in the experiment on UACC-257 melanoma, 93.8%; with M14 melanoma it was 92.2%. Moreover, the growth with HCT-15 colon is 93.4%.

Turning to `CCOC(=O)c1cc2c(n1Cc1cccc(OC)c1)-c1oncc1CCC2`, the growth in the experiment on NCI-H23 lung is 36.4%; with NCI-H322M lung, 74.8%; with NCI-H460 lung, 17.9%; with HOP-92 NSCLC it was 67.4%; with NCI-H522 lung, 14.5%; with A549/ATCC NSCLC, 42.3%. In addition, the growth in the experiment with 786-0 renal was 51.7%; in the experiment with COLO 205 colon, -17.5% (active); with DU-145 prostate it was 23.3%; in the experiment with K-562 leukemia, 10.8%; in the experiment with MALME-3M melanoma it was -0.828% (active); in the experiment on MDA-MB-231 breast, 53.9%. Besides, the growth in the experiment with RXF 393 renal is 21.4%; in the experiment with SF-268 CNS it was 38.8%; in the experiment with SF-295 CNS it was 7.73% (active); with SF-539 CNS, 2.09% (active); with UACC-257 melanoma it was 42.7%; with HCT-15 colon it was 29.3%.

On to `O=c1oc2ccc(Cl)cc2c(=O)n1-c1ccc(F)cc1F`, for which the growth with NCI-H23 lung is 7.47% (active); with NCI-H322M lung it was 3.62% (active); in the experiment with NCI-H460 lung, 7.56% (active); with HOP-92 NSCLC it was -22.9% (active); with NCI-H522 lung, -23% (active); in the experiment with A549/ATCC NSCLC, 4.94% (active). The growth is 9.41% (active) with 786-0 renal; 64.9% in the experiment with COLO 205 colon; 18.7% with DU-145 prostate; 9.99% (active) in the experiment on K-562 leukemia; -23.8% (active) in the experiment with MALME-3M melanoma; 4.44% (active) in the experiment with MDA-MB-231 breast. Further, the growth with RXF 393 renal was 2.26% (active); in the experiment on SF-268 CNS, 12.3%; in the experiment on SF-295 CNS, -7.12% (active); in the experiment with SF-539 CNS it was 13.2%; with UACC-257 melanoma, -13.1% (active); with M14 melanoma, 20.3%. Besides, the growth with HCT-15 colon is 13.5%.
